According to PubChem BioAssay (NCI):
The panel holds about 79,000 compounds, 15% with a hit somewhere; the sample as a whole holds those more often. Active and inactive are the calls of the source. Cut-off read from the data, not from the text of the source: active = growth inhibition above about 70%; inactive = the rest.

How the values were obtained:
[1] = NCI Yeast Anticancer Drug Screen. Data for the rad52 strain (AID 147);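 note: 0% = growth of vehicle-treated control cultures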; settings: S. cerevisiae rad52 mutant growth inhibition, hits give high values
Method in brief: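 Genetically altered yeast (DNA damage repair defect) treated with compound; inhibition calculated relative to vehicle.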

[2] = NCI Yeast Anticancer Drug Screen. Data for the wt1 strain (AID 149);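 note: 0% = growth of vehicle-treated wt1 cultures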; settings: S. cerevisiae wt1 strain (SPY 50644) growth inhibition, hits give high values
Method in brief: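 Compounds are added to wt1 yeast cultures. Growth is then measured. Inhibition is expressed relative to vehicle-treated controls.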

[3] = NCI Yeast Anticancer Drug Screen. Data for the rad50EPP+ strain (AID 151);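 note: 0% = growth of vehicle-treated control cultures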; settings: S. cerevisiae rad50 mutant strain, hits give high values
Method in brief: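 Strain rad50EPP+; compound exposure; % growth inhibition vs vehicle.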

[4] = NCI Yeast Anticancer Drug Screen. Data for the mgt1 strain (AID 153); settings: S. cerevisiae mgt1 mutant growth inhibition, hits give high values
Method in brief: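 Read-out: yeast growth inhibition vs vehicle control. Strain mgt1, drawn from a panel altered in DNA damage repair or cell cycle control.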

[5] = NCI Yeast Anticancer Drug Screen. Data for the rad50 strain (AID 155);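 note: 0% = growth of vehicle-only cultures of the same strain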; settings: S. cerevisiae rad50 strain growth inhibition, hits give high values
Method in brief: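 Inhibition values express reduced yeast growth in compound-treated cultures relative to vehicle-treated controls.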

[6] = NCI Yeast Anticancer Drug Screen. Data for the mec2-1 strain (AID 157); settings: S. cerevisiae mec2-1 strain, hits give high values
Method in brief: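 Cells of the genetically defined mec2-1 yeast strain are incubated with test compound. Inhibition of growth is calculated against vehicle-treated controls.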

[7] = NCI Yeast Anticancer Drug Screen. Data for the rad14 strain (AID 159);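 note: 0% = growth of vehicle-treated control cultures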; settings: S. cerevisiae rad14 strain growth inhibition, hits give high values
Method in brief: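 A mutant yeast strain defective in DNA damage repair is treated with compound; inhibition of its growth is scored against untreated, vehicle-exposed cultures.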

[8] = NCI Yeast Anticancer Drug Screen. Data for the sgs1 mgt1 strain (AID 161);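 note: 0% = growth of cultures given vehicle only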; settings: S. cerevisiae sgs1 mgt1 strain, hits give high values
Method in brief: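 Test agents were incubated with a DNA-repair-mutant yeast strain. Growth was then read and compared against vehicle-treated controls.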

[9] = NCI Yeast Anticancer Drug Screen. Data for the CLN2oe strain (AID 163);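 note: 0% = growth of vehicle-only control cultures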; settings: S. cerevisiae CLN2oe strain, hits give high values
Method in brief: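 Strain altered in cell-cycle control, incubated with compound; growth compared to solvent-treated controls.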

[10] = NCI Yeast Anticancer Drug Screen. Data for the cln2 rad14 strain (AID 165);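 note: 0% = growth equal to vehicle treated cultures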; settings: S. cerevisiae cln2 rad14 strain, hits give high values
Method in brief: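 The screen exposed genetically defined yeast (cln2 rad14) to test compounds and scored growth inhibition relative to vehicle-treated controls.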

[11] = NCI Yeast Anticancer Drug Screen. Data for the bub3 strain (AID 167); settings: S. cerevisiae bub3 mutant strain, hits give high values
Method in brief: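 Steps: expose the mutant yeast strain to compound; grow alongside vehicle-treated cultures; measure growth; express inhibition against the vehicle cultures.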

[12] = NCI Yeast Anticancer Drug Screen. Data for the wt2 strain (AID 169);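 note: 0% = growth of vehicle-treated yeast cultures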; settings: S. cerevisiae wt2 strain growth inhibition, hits give high values
Method in brief: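 Steps: yeast strain treated with compound; growth recorded; inhibition calculated relative to cultures given vehicle alone.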

[13] = NCI Yeast Anticancer Drug Screen. Data for the mlh1 strain (AID 171);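 note: 0% = growth of vehicle-treated control cultures of the same strain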; settings: S. cerevisiae mlh1 strain growth inhibition, hits give high values
Method in brief: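 Yeast screen: mutant strain plus compound, growth scored against vehicle control wells.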

[14] = NCI Yeast Anticancer Drug Screen. Data for the sgs1 strain (AID 173);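 note: 0% = growth of vehicle-only control cultures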; settings: S. cerevisiae sgs1 mutant, hits give high values
Method in brief: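 Inhibition of yeast growth served as the measure. The mutant strain was treated with each compound, and growth was normalised to cultures receiving vehicle alone.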

[15] = NCI Yeast Anticancer Drug Screen. Data for the mlh1 rad18 strain (AID 175); settings: S. cerevisiae mlh1 rad18 strain growth inhibition, hits give high values
Method in brief: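 Compound-treated yeast growth, normalised to vehicle controls. Strain bears defined DNA repair mutations.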

[16] = NCI Yeast Anticancer Drug Screen. Data for the rad18 strain (AID 177); settings: S. cerevisiae rad18 mutant growth inhibition, hits give high values
Method in brief: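 Inhibition values reflect reduced yeast growth compared with vehicle-treated controls, using a strain engineered with a DNA damage repair defect.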

[17] = at 5.0 µM (retest, dose inferred, filed as 0.5)
[18] = at 50.0 µM (retest, dose inferred, filed as 5.0)

Measured: growth inhibition

CCCCCCN(CCCCCC)CC(O)c1ccnc2ccc(OC)cc12 (stereo unspecified)
inactive: [1]; at 1.2 µM 0% | [1]; at 3.7 µM -2% | [1]; at 11.0 µM -5% | [1]; at 33.0 µM -7% | [1]; at 100.0 µM 66% | [2]; at 1.2 µM -1% | [2]; at 3.7 µM -3% | [2]; at 11.0 µM -5% | [2]; at 33.0 µM -7% | [2]; at 100.0 µM 15% | [3]; at 1.2 µM -4% | [3]; at 3.7 µM -2% | [3]; at 11.0 µM -2% | [3]; at 33.0 µM -5% | [3]; at 100.0 µM -8% | [4]; at 1.2 µM 1% | [4]; at 3.7 µM 2% | [4]; at 11.0 µM 0% | [4]; at 33.0 µM -3% | [5]; at 1.2 µM 1% | [5]; at 3.7 µM 1% | [5]; [17] -9% | [5]; at 11.0 µM -1% | [5]; at 33.0 µM -3% | [5]; [18] 27% | [5]; at 50.0 µM -10.1% | [5]; at 100.0 µM 69% | [6]; at 1.2 µM 2% | [6]; at 3.7 µM -1% | [6]; [17] -5% | [6]; at 11.0 µM 1% | [6]; at 33.0 µM 2% | [6]; [18] 18% | [6]; at 50.0 µM 1.15% | [6]; at 100.0 µM 67% | [7]; at 1.2 µM -2% | [7]; at 3.7 µM -3% | [7]; at 11.0 µM -4% | [7]; at 33.0 µM -5% | [7]; at 100.0 µM 63% | [8]; [17] -9% | [8]; [18] 49% | [9]; at 1.2 µM 6% | [9]; at 3.7 µM 1% | [9]; at 11.0 µM -1% | [9]; at 33.0 µM 1% | [9]; at 100.0 µM 36% | [10]; [17] -12% | [10]; [18] 26% | [10]; at 50.0 µM -8.6% | [11]; at 1.2 µM 5% | [11]; at 3.7 µM 5% | [11]; [17] -1% | [11]; at 11.0 µM 6% | [11]; at 33.0 µM 4% | [11]; [18] 40% | [11]; at 50.0 µM 26.6% | [11]; at 100.0 µM 61% | [12]; at 1.2 µM -1% | [12]; at 3.7 µM -4% | [12]; at 11.0 µM -5% | [12]; at 33.0 µM -5% | [12]; at 100.0 µM 68% | [13]; at 1.2 µM -1% | [13]; at 3.7 µM -3% | [13]; at 11.0 µM -3% | [13]; at 33.0 µM -4% | [14]; at 1.2 µM -3% | [14]; at 3.7 µM -2% | [14]; at 11.0 µM -3% | [14]; at 33.0 µM -3% | [15]; [17] -3% | [15]; [18] 14% | [15]; at 50.0 µM 38.1% | [16]; at 1.2 µM -5% | [16]; at 3.7 µM -7% | [16]; at 11.0 µM -7% | [16]; at 33.0 µM -13% | [16]; at 100.0 µM 35%
active: [4]; at 100.0 µM 74% | [8]; at 50.0 µM 74.5% | [13]; at 100.0 µM 74% | [14]; at 100.0 µM 79%

Cc1ccc(NC(=O)/C(CC2N=c3c(ccc4c(O)c5ccccc5c(O)c34)=NC2O)=N/NC(C)(C)C)cc1 (stereo unspecified)
active: [5]; at 50.0 µM 77.6%
inactive: [1]; at 1.2 µM 7% | [1]; at 3.7 µM 9% | [1]; at 11.0 µM 33% | [1]; at 33.0 µM 49% | [1]; at 100.0 µM 61% | [2]; at 1.2 µM -19% | [2]; at 3.7 µM 2% | [2]; at 11.0 µM -2% | [2]; at 33.0 µM 8% | [2]; at 100.0 µM -6% | [3]; at 1.2 µM 16% | [3]; at 3.7 µM 34% | [3]; at 11.0 µM 44% | [3]; at 33.0 µM 50% | [3]; at 100.0 µM 54% | [4]; at 1.2 µM 16% | [4]; at 3.7 µM 5% | [4]; at 11.0 µM -1% | [4]; at 33.0 µM 22% | [4]; at 100.0 µM 22% | [5]; at 1.2 µM 17% | [5]; at 3.7 µM 23% | [5]; [17] -3% | [5]; at 11.0 µM 30% | [5]; at 33.0 µM 54% | [5]; [18] 65% | [5]; at 100.0 µM 65% | [6]; at 1.2 µM 15% | [6]; at 3.7 µM 18% | [6]; [17] 13% | [6]; at 11.0 µM 38% | [6]; at 33.0 µM 44% | [6]; [18] 25% | [6]; at 50.0 µM 1.25% | [6]; at 100.0 µM 35% | [7]; at 1.2 µM 9% | [7]; at 3.7 µM -9% | [7]; at 11.0 µM -10% | [7]; at 33.0 µM 0% | [7]; at 100.0 µM 1% | [8]; [17] -7% | [8]; [18] 2% | [8]; at 50.0 µM -0.2% | [9]; at 1.2 µM -5% | [9]; at 3.7 µM -2% | [9]; at 11.0 µM 3% | [9]; at 33.0 µM 0% | [9]; at 100.0 µM 1% | [10]; [17] -25% | [10]; [18] -3% | [10]; at 50.0 µM -19.9% | [11]; at 1.2 µM -3% | [11]; at 3.7 µM -2% | [11]; [17] 3% | [11]; at 11.0 µM -1% | [11]; at 33.0 µM 1% | [11]; [18] 17% | [11]; at 50.0 µM 33.6% | [11]; at 100.0 µM -1% | [12]; at 1.2 µM 0% | [12]; at 3.7 µM 1% | [12]; at 11.0 µM 4% | [12]; at 33.0 µM 5% | [12]; at 100.0 µM 7% | [13]; at 1.2 µM 7% | [13]; at 3.7 µM 16% | [13]; at 11.0 µM 10% | [13]; at 33.0 µM 28% | [13]; at 100.0 µM 16% | [14]; at 1.2 µM 3% | [14]; at 3.7 µM 4% | [14]; at 11.0 µM 2% | [14]; at 33.0 µM 1% | [14]; at 100.0 µM 1% | [15]; [17] 3% | [15]; [18] 32% | [15]; at 50.0 µM 27.4% | [16]; at 1.2 µM -4% | [16]; at 3.7 µM 12% | [16]; at 11.0 µM 20% | [16]; at 33.0 µM 40% | [16]; at 100.0 µM 18%
